Screen size: about 69,000 compounds; about 8,600 (12%) showed an effect of 50% or more. The entries come from a sample that favours strong results as a whole.
What follows are molecules tested on Plasmodium berghei (assay: Screen against P. berghei liver stage (PbLuc), transformed with Luciferase, at 10uM). Conditions: tested at 10 uM.
Assay type: functional, HepG2

SMILES | INHIBITION [%]
CCOCc1nn(CC2CC2)c2c1CN(Cc1ccco1)CC2 | 12.4
CS(=O)(=O)N1CC[C@H]2OCC[C@@]2(C(=O)NCc2ccccn2)C1 | 39.4
Cc1csc(N2CCCN(C(=O)c3ccsc3)CC2)n1 | -36.4
Cc1ccccc1C(C(=O)NCCSC(F)(F)F)N(C)C (stereo unspecified) | -33.8
c1cn2c(n1)CN(C1CCOCC1)CC(CN1CCCC1)C2 (stereo unspecified) | 29
c1csc(-c2noc(C3CN(Cc4ccc5c(c4)CCO5)C3)n2)c1 | 52.5
O=C(c1cc(F)cc(Cl)c1)N1C[C@H]2CC[C@@H](C1)N(Cc1ccccc1)C2 | -31.3
Cc1[nH]ncc1C(=O)N1CCCN(Cc2nccn2C(C)C)CC1 | 53.65
CCc1nnc2n1CC(CNCc1nnc(C(C)(C)C)o1)CC2 (stereo unspecified) | 14.9
CC1CN(Cc2cc(C#N)ccc2F)CCN1Cc1nccn1C (stereo unspecified) | 22.95
Cc1nc(N2CCC3(CCCN(CC4CC4)C3=O)C2)c2sccc2n1 (stereo unspecified) | 82.9
Cc1cnc(N2CCC[C@@H]3CN(CC(=O)N(C)C)C[C@@H]32)nc1 | 52.3
Cc1noc(C)c1CN(C)C(=O)NC1CCC(O)CC1 (stereo unspecified) | 40.15
CSCCCN1C[C@H](NC(=O)c2cnn(C)c2)[C@@H](C2CC2)C1 | 12.6
Cc1cc(NCCS(C)(=O)=O)nc2cc3c(cc12)CCC3 | 41.5
CN(C)c1cc(CNC(=O)c2cccc(F)c2)ccn1 | 24
COc1cccc2cc(CNC(=O)N3CCC(C(N)=O)CC3)oc12 | -36.1
Cc1c(S(=O)(=O)N(CCc2ccccc2)Cc2ccn(C)n2)cnn1C | 41.9
O=c1c(=CS(=O)(=O)Nc2ccc(Cl)cc2)[nH]c(=O)n2cccc12 | -51.6
CNC(=O)CN(C)C(=O)c1cc2ccccc2cc1OC | 45.2
CC(C)n1c2ccccc2c2c1cc(C(=O)N(C)C)n2C | 82
CCCNC(=O)C1(Cc2cc(-c3ccccc3)no2)CCN(C(C)=O)C1 (stereo unspecified) | -3.94

SMILES | INHIBITION [%]
CN(c1ccc(-c2nc(C3CC3)no2)cn1)C1CCOCC1 | -99.6
COC1COC2(CCN(CC3CCOCC3)CC2)C1 (stereo unspecified) | 14
CC(NC(=O)CNc1cc2c(cc1Cl)NC(=O)CO2)c1ccco1 (stereo unspecified) | 17.1
CN(C)C(=O)[C@@H]1C[C@@H]2CCN(C3CCOCC3)C[C@@H]2O1 | 14.5
CN(c1ncnc2sccc12)C1CCCN(c2cccnn2)C1 (stereo unspecified) | 7.18
Nc1cc(-c2c[nH]nc2C2CCCCN2C(=O)C2CCCC2)ccn1 (stereo unspecified) | 59.9
CCN1CC2(CC1=O)CN(Cc1ccsc1)CCN(C(=O)C(C)C)C2 (stereo unspecified) | 20.9
O=C1CN(CCS(=O)(=O)c2ccc(Cl)cc2)CCN1 | 14
Cc1ncc(C(=O)N2CCOC(C(=O)N3CCCCCC3)C2)c(C)n1 (stereo unspecified) | 35.1
COc1ncccc1NC(=O)N(Cc1ccc(C)o1)C1CC1 | 58.2
O=C(Cc1c(F)cccc1Cl)NC1CCCCNC1=O (stereo unspecified) | -1.85
COCCC1COC2(CCN(C(C)=O)CC2)C1 (stereo unspecified) | 20.1
COc1ccccc1N1CC(NC(=O)Cn2cc(C(C)C)nn2)CC1=O (stereo unspecified) | -14.2
Cc1ccc(NS(=O)(=O)c2cccc(C#N)c2)c(CN(C)C)c1 | -0.613
CCOc1ccc(C(=O)N2C[C@@H]3CC[C@H]2CN(C(=O)C2CCC2)C3)cc1 | 30.3
Cc1nn(C)c2ncc(CNCCc3ccccn3)cc12 | 39.7
CC1=N[C@@]2(CC[C@@H]3CN(CC4CC4)C[C@@H]32)C(=O)N1CC(C)C | 74.2
CC1(C(=O)N2CCOCC2)CN(Cc2ccccc2F)CCO1 (stereo unspecified) | 25.6
Cn1cccc1-c1nnc(C2(c3ccc4c(c3)OCO4)CCOCC2)o1 | 41.8
Cc1nc(C(C)n2cc3[nH]cccc-3c2=O)cs1 (stereo unspecified) | 33.7
CN1CCCCCC1C(=O)N1CCCN(c2ccccc2)CC1 (stereo unspecified) | 45.6
CNc1cncc(C2CCCN2C(=O)c2ccc3c(c2)OCCO3)n1 (stereo unspecified) | 30.8

SMILES | INHIBITION [%]
CCOc1cccc(C(=O)N2C[C@@H]3CC[C@H]2CN(C(=O)C2CCC2)C3)c1 | 27.6
CN(C)C(=O)[C@@H]1C[C@@H]2CCN(C3CCOCC3)C[C@H]2O1 | 21.4
CN1CCCN(c2ccc(F)cc2CNC(=O)c2cccnc2)CC1 | -12.2
Cc1c(C(=O)NCCC(=O)N2CCCC2)cccc1-c1ccccn1 | 71.4
Cc1cc(C[C@@H]2CCC[C@H]2NCc2ccccc2C)on1 | 44.1
CN(C)CCN1CCC2(CCCN(C(=O)C3CCC3)C2)CC1 | 33
Cc1c(C(=O)N[C@H]2CN(CCS(C)(=O)=O)C[C@@H]2C2CC2)cnn1C | 29
CC1CCN(C[C@H]2CN3CC[C@H]2C[C@@H]3CNC(=O)Nc2ccsc2)CC1 | 77.7
CC1c2ncc(Cn3cncn3)n2CCN1C(=O)c1ccccn1 (stereo unspecified) | 60.9
CC(C)(C)CN1Cc2cc3c(cc2NCCC1=O)OCO3 | 52.5
COc1cc(NCc2ncc[nH]2)ccc1Br | 74.4
COc1ccc(CCNC2CCCN(Cc3noc(C)n3)C2)cc1 (stereo unspecified) | 35.9
O=c1[nH]c(-c2ccncc2)ncc1-c1ccnc(N2CCOCC2)n1 | 18.9
O=C(c1ccnn1-c1ccc2ccccn12)N1CCOCC1 | 13.1
Nc1cc(CCC2CN(Cc3ccc4c(c3)OCCO4)CCO2)ccn1 (stereo unspecified) | 69.3
COC(=O)c1cccc(C2CNCCN2C)c1 (stereo unspecified) | 32.7
CN1CCCC(Cc2cncc(Br)c2)CC1 (stereo unspecified) | 44.9
O=C1CC2(CCCNC2)C(=O)N1Cc1cccc(F)c1 (stereo unspecified) | 0.112
CC(C)CN(Cc1ccc(-n2cncn2)cc1)Cc1ccccn1 | 34.9
COc1ccc(-n2nc(C)c(C(C)=O)c2C)cc1C(N)=O | -17.5
Cc1ccc2c(c1)C(N1CCOCC1)CC21CCNCC1 (stereo unspecified) | 38.5
CCC(C#N)NC(=O)CCNC(=O)C(C)(C)C (stereo unspecified) | -0.991

SMILES | INHIBITION [%]
O=C(CN1CCC[C@@H]1C(=O)O)NCCOc1cccc(C(F)(F)F)c1 | -0.18
O=C(c1cccnc1O)N1CCOC(c2ccc(Cl)cc2)C1 (stereo unspecified) | 68.6
CCN(Cc1ccccn1)C1CCN(c2ccccc2)C1=O (stereo unspecified) | -31.1
Cc1ccc(CS(=O)(=O)NCc2ccco2)cc1 | 52.1
Cc1nn(C)c(C)c1C1COCCN1C(=O)c1cc(F)ccc1F (stereo unspecified) | -2.19
FC(F)(F)COCCN1CCc2cncnc2C1 | 64
O=C(c1ccnnc1)N1CCN2C[C@H](Oc3cccc(F)c3)C[C@H]2C1 | 26.1
CCc1ncncc1C(=O)NCCNS(=O)(=O)c1ccccc1 | -118
COc1cc(C(=O)N2CCC(c3n[nH]c(C)n3)CC2)cc(OC)c1C | 0.914
c1cncc(CC2CN(c3cccnc3)CCO2)c1 (stereo unspecified) | -43
O=C(Nc1ccc(N2CCCC2)nc1)N1CCc2ccccc2C1 | 63.5
c1ccc(OCCSC2=NCCN2)cc1 | 35
O=C(c1ccccc1)N1CC[C@H]2C[C@@H](c3nccs3)O[C@@H]2C1 | -22.5
CCn1cnnc1C1CCN(C(=O)COCCc2ccccc2)CC1 | 32
Cc1ccc(NC(=O)Nc2c[nH]c(=O)[nH]c2=O)c(C)c1 | 50.8
CN(C)c1cccc(C(=O)N2CCCSCC2CN2CCCC2)c1 (stereo unspecified) | 11
COc1ccc(F)cc1S(=O)(=O)NCC(O)c1sccc1C (stereo unspecified) | 16.9
CC(=O)N1CCN(c2nc(C(F)(F)F)nc3sc(C)c(C)c23)CC1 | 34.4
O=C(NCc1nnc2n1CCC2)NCC1(c2cccc(F)c2)CC1 | -14.6
CC(C)c1cc(NC(=O)CN2CCNC(=O)C2)on1 | 20.6
Cc1ncc(CN(C)C(=O)Nc2cccc(CN3CCOC3=O)c2)s1 | 52.8
Cc1ncc2c(n1)CN(CCCc1ccccc1)CC2 | -21.8

SMILES | INHIBITION [%]
CCN(CC)S(=O)(=O)c1csc(C(=O)N2CCC(C(N)=O)CC2)c1 | 49.9
COCCOc1ccc(CNc2cnc3ccccc3n2)cn1 | -43
CC(C)c1sc(Cl)nc1C(=O)N1CCN(Cc2ccccc2)CC1 | 10.9
CCNC(=O)NC1CCC(Oc2ccccc2C#N)CC1 (stereo unspecified) | 40.2
CC(C)CNC(=O)NC(=O)CNc1ccccc1SCC(C)C#N (stereo unspecified) | -7.9
Cc1nnsc1C(=O)N1CCCC(n2nnc3cc(F)ccc32)C1 (stereo unspecified) | 52
COC(=O)[C@H](C)NC(=O)COc1nn(C)c2nc(C)cc(C)c12 | -10.2
COc1cc(C)cc(OC)c1C(C(=O)O)N(C)Cc1c(C)nn(C)c1C (stereo unspecified) | 9.56
CCc1cc(NC2CCS(=O)(=O)CC2)nc(N2CCCCC2)n1 | 23.3
CCN1CCCC1CNC(=O)CCSc1ccc2c(c1)OCCO2 (stereo unspecified) | 38.5
O=C(NCC1CCC(c2ccnc3ncnn23)CC1)c1ccccn1 (stereo unspecified) | -24.4
COCCc1noc(CN2CCCC(Cn3nc(C)nc3C)C2)n1 (stereo unspecified) | 40.9
Cc1ccccc1C(=O)NCc1ccc(N2CCNC(=O)C2)cc1 | 15.1
Cc1ccc(C(=O)Cc2c(Cl)nc3n(C)c(=O)n(C)c(=O)n23)cc1 | 85
Cn1c(=O)[nH]c(=O)n2c(CC(=O)Nc3c(Cl)cccc3Cl)cnc12 | 9.32
CNC(=O)c1ccc(S(=O)(=O)NCc2cccnc2N(C)C)cc1 | 29.7
CS(=O)(=O)N1CCN(C(=O)c2cncs2)CC(C(N)=O)C1 (stereo unspecified) | -0.8525
COc1ccsc1C(=O)N1CCCC(n2nc(C)cc2C)C1 (stereo unspecified) | -5.25

From ChEMBL document CHEMBL4513216, “Probing the Open Global Health Chemical Diversity Library for Multistage-Active Starting Points for Next-Generation Antimalarials” (ACS Infect Dis, 2020)
